# According to PubChem BioAssay:
# Inconclusive results are not listed. The source made the active and inactive calls.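 Rule for the calls, unless noted: active = normalized viability below 100% at a tested concentration; inactive = the rest.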
# Assays:
# [1] = viability loss in pontine glioma line – cell-based, SU-DIPG-XVII, MIPE5.0, CellTiter-Glo, qHTS, dose response (AID 1347060; cut-off not given, nearly all actives have AC50 up to about 26 µM;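 note: cells exposed to compound for 48 hours before viability readout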); conditions: CellTiter-Glo ATP luminescence
# [2] = viability loss in pontine glioma line – cell-based, SU-DIPG-XIII, MIPE4.0, CellTiter-Glo, qHTS, dose response (AID 1347061; cut-off not given, nearly all actives have AC50 up to about 37 µM;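 note: cells exposed to compound for 48 hours before readout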); conditions: CellTiter-Glo ATP luminescence
# [3] = viability loss in pontine glioma line – cell-based, JHH-DIPG-1, MIPE4.0, CellTiter-Glo, qHTS, dose response (AID 1347062; cut-off not given, nearly all actives have AC50 up to about 27 µM;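 note: cells exposed to compound for two days before readout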); conditions: JHH-DIPG-1 viability, CellTiter-Glo ATP luminescence
# [4] = viability loss in pontine glioma line – cell-based, SU-DIPG-IV, MIPE4.0, CellTiter-Glo, qHTS, dose response (AID 1347063; cut-off not given, nearly all actives have AC50 up to about 30 µM;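 note: compound exposure lasted 48 hours before the viability readout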); conditions: CellTiter-Glo ATP luminescence
# [5] = viability loss in pontine glioma line – cell-based, SU-DIPG-XIII, MIPE5.0, CellTiter-Glo, qHTS, dose response (AID 1347064; cut-off not given, nearly all actives have AC50 up to about 23 µM;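 note: cells exposed to compound for 48 hours before the viability read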); conditions: CellTiter-Glo ATP luminescence
# [6] = viability loss in pontine glioma line – cell-based, SU-DIPG-XXV, MIPE5.0, CellTiter-Glo, qHTS, dose response (AID 1347065; cut-off not given, nearly all actives have AC50 up to about 26 µM;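 note: cells exposed to compound for 48 hours before ATP readout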); conditions: CellTiter-Glo ATP luminescence
# [7] = growth inhibition of DIPG cells – cell-based, MIPE4.0 library, CellTiter-Glo luminescence, qHTS (AID 1347066; cut-off not given, nearly all actives have AC50 up to about 30 µM;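 note: cells exposed to compound for 48 hours before readout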); conditions: SU-DIPG-VI viability, CellTiter-Glo ATP luminescence
# [8] = JHH-DIPG-1 glioma cell viability, MIPE5.0 library, CellTiter-Glo luminescence, qHTS (AID 1347067; cut-off not given, nearly all actives have AC50 up to about 26 µM;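 note: cells exposed to compound for 48 hours before readout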); conditions: JHH-DIPG-1 glioma viability, CellTiter-Glo ATP luminescence
# [9] = viability loss with induced miR-34 in A549 – imaging, A549 dox-inducible miR-34, nuclei and caspase counts, primary screen (AID 1347080;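 active = compounds whose cell count with miR-34 switched on is under 0.7 times the count with it off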); conditions: A549 miR-34 inducible, Hoechst nuclei count, 48 h
# [10] = MELAS cybrid and Rieske KO viability enhancers – cell-based, MELAS cybrids, Rieske KO mouse fibroblasts, CellTiter-Glo, primary screen (AID 1508586;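 active = mean z-score across replicates of 1.96 or higher in either the MELAS or the Rieske mutant cell line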;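 note: z relative to plate mean and SD of compound and empty wells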); conditions: low glucose
# [11] = growth inhibition of DIPG cells – cell-based, MIPE5.0 library, qHTS (AID 1347068; cut-off not given, nearly all actives have IC50 up to about 30 µM;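 for IC50: cells exposed to compound for 48 hours before viability readout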); conditions: SU-DIPG-XXV viability
# [12] = drug combination growth inhibition, ovarian cancer – cell-based, oncology-focused library, rucaparib conditional, profiling panel (AID 1508598); conditions: patient-derived ovarian cancer cells, CellTiter-Glo viability, 144 h, stronger effect = lower value
# [13] = stronger effect = lower value, cell number ratio, induced over uninduced
# [14] = measured here: relative caspase fold change +Dox/-Dox
# [15] = measured here: total cells with miR-34 induction, stronger effect = lower value
# [16] = measured here: total cells without miR-34 induction
# [17] = MELAS cybrid survival, CellTiter-Glo 48 h, stronger effect = higher value
# [18] = Rieske KO mouse fibroblast survival, CellTiter-Glo 72 h
smiles,measurement,setting,value
O=C(NOCC(O)CO)c1cc(Br)c(F)c(F)c1Nc1ccc(I)cc1F (centres undefined),AC50,[1],2.09 µM (active)
same,AC50,[2],2.64 µM (active)
same,AC50,[3],16.6 µM (active)
same,AC50,[4],20.9 µM (active)
same,AC50,[5],1.48 µM (active)
same,AC50,[6],3.72 µM (active)
same,outcome,[7],inactive
same,AC50,[8],0.468 µM (active)
same,fold change,[9]; [13],1.01 (inactive)
same,fold change,[9]; [14],1.08
same,cell count,[9]; [15],3740
same,cell count,[9]; [16],3720
same,z-score,[10]; [17],-0.561 (inactive)
same,z-score,[10]; [18],-0.494
c1cncc(CN2CCC(n3ncc4c(N5CCOCC5)nc(-c5ccc6[nH]ccc6c5)nc43)CC2)c1,AC50,[1],7.42 µM (active)
same,AC50,[2],8.33 µM (active)
same,AC50,[3],14.8 µM (active)
same,AC50,[4],2.09 µM (active)
same,AC50,[5],16.6 µM (active)
same,AC50,[6],5.25 µM (active)
same,AC50,[8],20.9 µM (active)
same,outcome,[11],inactive
same,fold change,[9]; [13],0.951 (inactive)
same,fold change,[9]; [14],0.489
same,cell count,[9]; [15],2980
same,cell count,[9]; [16],3130
same,z-score,[10]; [17],4.98 (active)
same,z-score,[10]; [18],-1.65
Cc1cc(Nc2cc(N3CCN(C)CC3)nc(/C=C/c3ccccc3)n2)n[nH]1,AC50,[1],1.05 µM (active)
same,AC50,[2],12.1 µM (active)
same,AC50,[3],27 µM (active)
same,AC50,[4],13.6 µM (active)
same,AC50,[5],2.09 µM (active)
same,AC50,[6],1.05 µM (active)
same,AC50,[7],13.6 µM (active)
same,AC50,[8],4.68 µM (active)
same,IC50,[11],2.63 µM (active)
same,viability,"[12]; at 0.000305 µM, OCI-C5x cells, with rucaparib 10 µM, 100% = cells with rucaparib alone",120% (inactive)
same,viability,"[12]; at 0.000305 µM, OCI-C5x cells, without rucaparib",103% (inactive)
same,viability,"[12]; at 0.000305 µM, OCI-P5x cells, with rucaparib 20 µM, 100% = cells with rucaparib alone",101% (inactive)
same,viability,"[12]; at 0.000305 µM, OCI-P5x cells, without rucaparib",97.8% (active)
same,viability,"[12]; at 0.00122 µM, OCI-C5x cells, with rucaparib 10 µM, 100% = cells with rucaparib alone",106% (inactive)
same,viability,"[12]; at 0.00122 µM, OCI-C5x cells, without rucaparib",107% (inactive)
same,viability,"[12]; at 0.00122 µM, OCI-P5x cells, with rucaparib 20 µM, 100% = cells with rucaparib alone",110% (inactive)
same,viability,"[12]; at 0.00122 µM, OCI-P5x cells, without rucaparib",108% (inactive)
same,viability,"[12]; at 0.00488 µM, OCI-C5x cells, with rucaparib 10 µM, 100% = cells with rucaparib alone",113% (inactive)
same,viability,"[12]; at 0.00488 µM, OCI-C5x cells, without rucaparib",104% (inactive)
same,viability,"[12]; at 0.00488 µM, OCI-P5x cells, with rucaparib 20 µM, 100% = cells with rucaparib alone",118% (inactive)
same,viability,"[12]; at 0.00488 µM, OCI-P5x cells, without rucaparib",114% (inactive)
same,viability,"[12]; at 0.0195 µM, OCI-C5x cells, with rucaparib 10 µM, 100% = cells with rucaparib alone",115% (inactive)
same,viability,"[12]; at 0.0195 µM, OCI-C5x cells, without rucaparib",116% (inactive)
same,viability,"[12]; at 0.0195 µM, OCI-P5x cells, with rucaparib 20 µM, 100% = cells with rucaparib alone",109% (inactive)
same,viability,"[12]; at 0.0195 µM, OCI-P5x cells, without rucaparib",107% (inactive)
same,viability,"[12]; at 0.0781 µM, OCI-C5x cells, with rucaparib 10 µM, 100% = cells with rucaparib alone",110% (inactive)
same,viability,"[12]; at 0.0781 µM, OCI-C5x cells, without rucaparib",95.9% (active)
same,viability,"[12]; at 0.0781 µM, OCI-P5x cells, with rucaparib 20 µM, 100% = cells with rucaparib alone",103% (inactive)
same,viability,"[12]; at 0.0781 µM, OCI-P5x cells, without rucaparib",107% (inactive)
same,viability,"[12]; at 0.313 µM, OCI-C5x cells, with rucaparib 10 µM, 100% = cells with rucaparib alone",110% (inactive)
same,viability,"[12]; at 0.313 µM, OCI-C5x cells, without rucaparib",112% (inactive)
same,viability,"[12]; at 0.313 µM, OCI-P5x cells, with rucaparib 20 µM, 100% = cells with rucaparib alone",87.9% (active)
same,viability,"[12]; at 0.313 µM, OCI-P5x cells, without rucaparib",93.6% (active)
same,viability,"[12]; at 1.25 µM, OCI-C5x cells, with rucaparib 10 µM, 100% = cells with rucaparib alone",90.9% (active)
same,viability,"[12]; at 1.25 µM, OCI-C5x cells, without rucaparib",93.3% (active)
same,viability,"[12]; at 1.25 µM, OCI-P5x cells, with rucaparib 20 µM, 100% = cells with rucaparib alone",74% (active)
same,viability,"[12]; at 1.25 µM, OCI-P5x cells, without rucaparib",56.9% (active)
same,viability,"[12]; at 5 µM, OCI-C5x cells, with rucaparib 10 µM, 100% = cells with rucaparib alone",95.4% (active)
same,viability,"[12]; at 5 µM, OCI-C5x cells, without rucaparib",54.2% (active)
same,viability,"[12]; at 5 µM, OCI-P5x cells, with rucaparib 20 µM, 100% = cells with rucaparib alone",3.53% (active)
same,viability,"[12]; at 5 µM, OCI-P5x cells, without rucaparib",6.43% (active)
